# Measured values as given in ChEMBL document CHEMBL3988442, “University of Dundee, Small-Polar-MMV Screening Library” (2021).
# Out of some 48,000 compounds screened, about 13,000 (27%) showed an effect of 50% or more. The list shows a part of the results.
# System: Wolbachia pipientis
# Assay: Anti-Wolbachia Cell-Based Screen
# Type: functional
# Set-up: scale not given: in the data most compounds retested in dose-response had high values
# Settings: 5 µM
row,SMILES,Percent Effect
1,CN(CC(=O)N1CCCC(n2ccnc2)C1)c1cnccn1 (stereo not given),-4.389%
2,COc1ccc(CCCC(=O)N2CCCC(n3cncn3)C2)cc1 (stereo not given),-28.74%
3,CN(C)c1ccc(CN2CCC(C(O)Cc3ccccc3)CC2)cn1 (stereo not given),1.983%
4,CCN(CC)c1ccc(NS(=O)(=O)c2cnn(C(C)C)c2)cn1,-6.938%
5,COc1cc(C(=O)NCCCc2ccccc2)on1,-0.8212%
6,Cc1nn(C)c(C)c1C1CCCN1Cc1nc2ccccc2o1 (stereo not given),33.14%
7,COc1ncc(C2(O)CCN(Cc3c(F)cccc3F)CC2)c(OC)n1.Cl,1.004%
8,Cn1nnc2cc(C(=O)NS(=O)(=O)c3ccc(F)cc3)ccc21,-8.568%
9,Cc1noc(C(C)C)c1C(=O)NCCC(=O)N1CCCCC1,90.26%
10,CCC(CO)N(Cc1ccccn1)C(=O)c1ccc2c(c1)CCO2 (stereo not given),6.403%
11,CCN(CC)S(=O)(=O)N1CCCC1c1nnc2n1CCN(C)CC2 (stereo not given),109.2%
12,Cc1cccc(C)c1OC1CCN(Cc2ccn(C)c(=O)c2)CC1,80.01%
13,CCOCC(=O)NCC(C)(O)c1cc(C)oc1C (stereo not given),5.951%
14,CCOCc1nc(N2CCCC2)sc1C(=O)NCc1ccco1,113.4%
15,Cc1ccnc(N2CCC(=O)N(Cc3ccc(F)cc3)C(C(C)C)C2)n1 (stereo not given),-3.35%
16,Cc1nc(CN2C(=O)C[C@H]3[C@H]2CCN3C2CCOC2)cs1.O=C(O)C(F)(F)F (stereo not given in full),104.4%
17,O=C(CSc1ccc(F)c(F)c1)NS(=O)(=O)c1ccc2c(c1)OCCO2,-0.1688%
18,COCCN1CCC2(CC1)CC(c1cccnc1)CO2.O=C(O)C(F)(F)F (stereo not given),117.3%
19,CCn1ncc2c1C(COC)CN(Cc1nccs1)C2 (stereo not given),93.87%
20,CCc1nc2n(n1)CCCC2NC(=O)Nc1ccc(SC)c(F)c1 (stereo not given),-17.88%
21,CN(Cc1csc(-c2ccccc2)n1)C(=O)CCn1ccccc1=O,-32.35%
22,O=C(c1cccnc1SC/C=C/c1ccccc1)N1CCOCC(O)C1 (stereo not given),8.468%

row,SMILES,Percent Effect
1,Cc1nc(CN(Cc2cccnc2)Cc2ccsc2)c[nH]1,-3.654%
2,CN(C)C(=O)c1nc(-c2ccc(S(C)(=O)=O)cc2)c2cnccn12,107.6%
3,COc1ccc(C(C)NS(=O)(=O)c2ccc3c(c2)CCC(=O)N3)cc1F (stereo not given),13.2%
4,O=C(c1ccc2[nH]cnc2c1)N1CCC(Oc2cccnc2)CC1,-0.01073%
5,Cn1cnnc1S(=O)(=O)C1CCN(S(=O)(=O)c2c(Cl)cccc2Cl)CC1,-14.3%
6,COc1ccc2c(c1)CCCC2CC(=O)O (stereo not given),-1.038%
7,CCc1ccc(C2CCCN2C(=O)Cc2ccc(NC(C)=O)cc2)o1 (stereo not given),-1.143%
8,CNC(=O)C1CN(c2ccnc(C)n2)CCN(C2CCOCC2)C1 (stereo not given),102.7%
9,CN(C)C(=O)NCc1nnn2c1CN(CC1CCOCC1)CCC2.O=C(O)C(F)(F)F,4.127%
10,Cc1ccc(F)c(OC2(C(=O)O)CCN(C(=O)c3ccncc3)CC2)c1,12.09%
11,NC(=O)C1CCN(C(=O)NCc2ccc(-c3ccn[nH]3)cc2)CC1,110.5%
12,Cc1cc(NC(=O)NCC(c2ccc(C)o2)N2CCOCC2)n(C)n1 (stereo not given),126.3%
13,O=C(c1ccn(-c2ccc(F)cc2)n1)N(CCO)Cc1cccnc1,6.446%
14,CCNc1ncc(CN2C[C@H]3CC[C@@H]2CN(C(=O)C2CCC2)C3)cn1,-9.372%
15,Cc1nc2cc(=O)[nH]n2c(C)c1CC(=O)Nc1cnn(C)c1,-2.134%
16,c1ccc(Cn2ccnc2CN2CCCC2c2noc(C3CC3)n2)cc1 (stereo not given),9.89%
17,CN(C)C(=O)CN1C[C@H]2CCN(C(=O)c3ccncc3)CC[C@H]2S1(=O)=O,6.618%
18,O=C(NCc1cccnc1)c1cn(CCc2ccccc2)nn1,77.17%
19,COc1ccc2nc(C3CC3)cc(C(=O)NCC(=O)N(C)C)c2c1,-4.105%
20,O=C(O)C(F)(F)F.O=S(=O)(C1CC1)N1CCCn2cnc(COc3cccnc3)c2C1,121.6%
21,O=C1N(Cc2cccc(F)c2F)CCCC1(O)CNC1CCCC1 (stereo not given),4.204%
22,COCCO[C@H]1CCN(c2cc(OC)ncn2)[C@H]1Cc1ccncc1,-8.224%

row,SMILES,Percent Effect
1,O=C(CCC1CCCO1)NCc1ccc(Br)cc1F (stereo not given),24.29%
2,Cc1nnc(NCC2(c3ccccc3)CC2)c(C#N)c1C,14.48%
3,CC(C)Nc1nc(N2CCCC2)nc2c1CN(C(C)C)CC2,4.85%
4,NCCSc1nccc(-c2cnc(C3CC3)nc2-c2ccco2)n1,112.5%
5,CN1CCN(C(=O)Cc2cccc(F)c2)Cc2cccnc21.O=C(O)C(F)(F)F,-17.2%
6,CC(CNC(=O)c1cc(Cn2cnc3ccccc32)[nH]n1)N1CCCC1 (stereo not given),2.077%
7,CC(CNC(=O)N1CCNC(=O)CC1)Cc1cccs1 (stereo not given),17.79%
8,CCOCC1CN(S(=O)(=O)N(C)C)Cc2cnn(CC)c21.O=C(O)C(F)(F)F (stereo not given),-6.757%
9,CNC(=O)Cc1cc2nccc(-c3c(OC)cccc3OC)n2n1,105.1%
10,CCc1cnc(N)nc1NCCCn1cc(Cl)cn1,12.08%
11,O=S(=O)(Cc1cccc(F)c1)NCC(O)Cc1ccccc1 (stereo not given),13.38%
12,CCS(=O)(=O)N1C[C@H]2CN(Cc3ccc(OC)cc3)C(=O)[C@H]2C1,106.9%
13,O=C(O)C(F)(F)F.O=C(O)[C@]12CCCN(Cc3ccco3)C[C@H]1CN(c1ncccn1)C2,0.3269%
14,O=C1CCC2(CCCN(C(=O)Cc3ccccc3)C2)N1 (stereo not given),-74.63%
15,O=C(c1csnn1)N1CCc2[nH]nc(COc3cccc(Cl)c3)c2C1,7.373%
16,O=C(CCc1c[nH]cn1)N1CC[C@@H](c2ccc3ccccc3c2)[C@H](O)C1,-1.023%
17,Cc1cc(C(=O)N2CCN(c3ccncc3Cl)CC2)n(C)n1,77.84%
18,Cc1cccc(OCC(=O)NS(=O)(=O)Cc2ccccc2)c1,1.498%
19,C[C@@H](NC(=O)c1cccnc1)c1onc(-c2ccccc2)c1C(=O)O,-0.5339%
20,C[C@H](c1ccc(F)cc1)n1c(C2CCC2)n[nH]c1=O,13.77%
21,COCCN1CCO[C@@H]2CN(Cc3ccccc3OC)C[C@@H]2C1.O=C(O)C(F)(F)F.O=C(O)C(F)(F)F,1.646%
22,CCOc1ccc(C#N)cc1NCc1cc(C)on1,-2.452%

row,SMILES,Percent Effect
1,CSCC1CCCN(c2ncnc3oc(C)nc23)C1 (stereo not given),100.1%
2,COc1cc(C)cc(C(C(=O)O)N(C)Cc2cnn(C)c2)c1OC (stereo not given),-13.95%
3,CS(=O)(=O)N1CCO[C@@H]2CCN(C(=O)c3cccs3)CC[C@H]21,-2.724%
4,O=c1c2cccnc2cnn1CC(O)c1ccc(Br)cc1 (stereo not given),-15.17%
5,COC(=O)Cc1cccc(NC(=O)Cc2ccon2)c1,4.933%
6,Cc1ccc(S(N)(=O)=O)cc1C(=O)NC1CCCC1,60.38%
7,C[C@@H](NC(=O)c1cnccn1)c1c(-c2ccc(Cl)cc2)noc1C(=O)O.Cl,-1.348%
8,O=S(=O)(Nc1ccccn1)c1cc(Cl)cc2c1OCC2,-2.666%
9,Cc1cc(F)ccc1-c1ccccc1CC1CNCCNC1=O.Cl (stereo not given),140%
10,O=C(CCc1cn[nH]c1)N1C[C@H](CO)C[C@H](CN2CCOCC2)C1,-1.636%
11,CN1CCC(C(=O)N2CCC(=Cc3cccc(F)c3)CC2)CC1=O (stereo not given),-1.128%
12,COCC(=O)N1CCC2(COCc3c(C)nc(N(C)C)nc32)C1 (stereo not given),100.6%
13,CCSCc1cccc(NC2CCN(C)C2=O)c1 (stereo not given),-4.409%
14,O=C(NCC1(O)CCSC1)c1ccoc1 (stereo not given),12.35%
15,Cc1cc(C)c(CNC(=O)NCc2ccc3c(c2)CCC3)c(=O)[nH]1,-7.046%
16,CCN(CC)c1ccc(NS(=O)(=O)c2cnn(C)c2)cn1,-7.679%
17,CCN1CC2(CC1=O)CN(Cc1cnn(C)c1)CCN(C(=O)C(C)C)C2.O=C(O)C(F)(F)F (stereo not given),-2.77%
18,CN(Cc1cc(-c2ccccc2)no1)CC1CCCN1c1cccnn1 (stereo not given),1.009%
19,OCCn1nnnc1Cc1ccc(Br)cc1,-3.897%
20,Cc1noc(CCCC(=O)NC(C)c2cn(-c3ccccc3)nn2)n1 (stereo not given),-6.671%
21,COC1CCCN(C(=O)NCc2ccc(C(=O)N(C)C(C)C)cc2)C1 (stereo not given),-8.588%
22,Cc1cc(C(=O)N2C[C@@H](C(=O)O)[C@H](C(C)C)C2)cs1,38.77%

row,SMILES,Percent Effect
1,CC(=O)c1ccc(N2CCN(C(=O)c3cc(C(C)C)nn3C)CC2)cc1,-2.718%
2,Cn1cc(CN2CCO[C@@H]3CN(C4CCCC4)C[C@@H]3C2)cn1.O=C(O)C(F)(F)F.O=C(O)C(F)(F)F,-1.397%
3,CC(C)CN1CCC2(CC1)CC(NS(C)(=O)=O)c1ccccc1O2.O=C(O)C(F)(F)F (stereo not given),99.03%
4,CC(C)C1CN(C(=O)c2ccc3nccnc3c2)CCS1 (stereo not given),-6.684%
5,COCc1nn(C(C)C)c2c1CCN(Cc1cccs1)C2.O=C(O)C(F)(F)F,0.7419%
6,c1cnn(CCN2CCOC(Cn3cncn3)C2)c1 (stereo not given),-9.191%
7,CCOc1cc(/C=C/c2ncc(C(=O)O)s2)cc(Br)c1O,111.7%
8,O=C(Nc1nccs1)NC1CCN(Cc2ccccc2)C1 (stereo not given),-7.508%
9,O=C1COC[C@H]([C@H](O)c2ccc(NC(=O)c3ccco3)cc2)N1,-8.877%
10,Cc1nc(C(=O)NCCS(=O)(=O)N2CCCC2)cs1,99.98%
11,CCn1nc(CC(C)C)cc1C(=O)N1CC(N2CCCCC2C)C1 (stereo not given),1.245%
12,Cn1cc(C(=O)N2CCCC(CN3CCCC3=O)C2)cn1 (stereo not given),73.94%
13,CCCN1CCC(c2cc(CCOc3ccc(C(F)(F)F)cc3)[nH]n2)C1 (stereo not given),115.7%
14,O=C1CCC2(CCNCC2)CN1CCCOc1cccnc1,-10.24%
15,O=C(CN1CCCS1(=O)=O)Nc1ccc(OC2CCCC2)c(Cl)c1,-10.49%
16,Cc1noc(C(C)N2CCN(CCN3CCCC3=O)CC2)n1 (stereo not given),121%
17,CCC(NC(=O)CN(C)Cc1ccc(C)o1)c1ccc(C)cc1 (stereo not given),3.05%
18,O=C(OCc1ccccc1)c1cccc(NC(=O)C2COCCO2)c1 (stereo not given),-10.37%
19,COc1cccc(CC(=O)N2CCc3ncnc(C)c3CC2)c1,-6.07%
20,COCCNc1cc(C2CCCNC2)ccn1.Cl (stereo not given),131.3%
21,Cc1nn(C)c(C)c1C1CCCN1Cc1nc(C)c2ccccc2n1 (stereo not given),40.75%
22,CC(C)Oc1ccccc1OCCN1C(=O)CCNC1=O,102.7%
